Measurements from paper PMC4552634, “A New Set of Chemical Starting Points with Plasmodium falciparum Transmission-Blocking Potential for Antimalarial Drug Discovery” (PLoS ONE, 2015).
Hit rate of the full screen: of about 13,000 compounds, about 3,200 (25%) showed an effect of 50% or more. The list shows a part of the results.

Tested on: P. falciparum stage V gametocytes
Design: BacTiter-Glo ATP luminescence viability of purified stage V gametocytes in 384-well plates, per cent inhibition versus DMSO
Conditions: 48 h, 5 µM; inhibitor

Structure (SMILES)	% Inhibition [%]
Cc1cc(=O)c(-c2ccc(OCc3ccc(OC(F)(F)F)cc3)cc2)c(C)[nH]1 [TCMDC-132123]	25.03
CN1CCN(CC(O)CNC(=O)Nc2ccc(Br)cc2)CC1 (stereo not drawn) [TCMDC-134635]	15.1
CCOc1ccc(-c2n[nH]c(C(F)(F)F)c2-c2ccccc2OC)c(O)c1 [TCMDC-124564]	-16.08
O=C(Nc1ccccc1O)c1ccc(Oc2cccc(C(=O)Nc3ccccc3O)c2)cc1 [TCMDC-125220]	-89.02
O=C(CCC1CCCC1)N(Cc1ccc(-c2ccc(CNCCc3ccccc3)cc2)cc1)C1CCCNC1 (stereo not shown) [TCMDC-141444]	116.1
c1cc(CNC2Cc3ccc(-c4cccs4)cc3C2)cc(-n2ccnc2)c1 (stereo not shown) [TCMDC-134830]	-2.028
CCn1c(-c2nonc2N)nc2cnc(Oc3cccc(NC(=O)c4ccc(OCCN(C(C)C)C(C)C)cc4)c3)cc21 [TCMDC-135777]	-15.21
O=C(/C=C/c1ccc(Cl)c(Cl)c1)NCCCCCN1CCC(NC(=O)Nc2ccc(Cl)c(Cl)c2)CC1 [TCMDC-139387]	-30.31
COc1ccc(-c2nc(NC(=O)CSc3ccccc3)sc2C)cc1 [TCMDC-123814]	23.99
CNC(=O)C1Cc2c([nH]c3cc(Cl)ccc23)C2(CCN(CCc3ccccc3)CC2)N1 (stereo not shown) [TCMDC-141299]	-88.09
CSc1cccc(Nc2nc3ccc(S(=O)(=O)NCC(C)C)cc3n2C(C)C(C)C)c1 (stereo not shown) [TCMDC-136235]	-38.43
Cc1ccccc1C1CCN(c2ncc(C(=O)Nc3ccccc3)cc2Cl)CC1 [TCMDC-134630]	-30.75
CC(CCc1ccccc1)NCC(O)c1ccc2c3c(cccc13)C(=O)N2C (stereo not drawn) [TCMDC-131252]	17.04
O=C(/C=C/c1ccc(Cl)c(Cl)c1)NCCCCCN1CCC(NC(=O)Nc2ccc(F)c(Cl)c2)CC1 [TCMDC-135720]	-54.39
O=S(=O)(NCCN1CCCC1)c1cccc(-c2cccc(CNCCc3cccs3)c2)c1 [TCMDC-132378]	78.26
Cn1cncc1CCN(Cc1ccc(-c2ccc(C(F)(F)F)cc2)cc1)C(=O)Cn1c(SCc2cccc(F)c2F)cc(=O)c2ccccc21 [TCMDC-141451]	112.4
Cc1cc(N[C@@H](Cc2ccccc2)C(=O)NCc2cccc(F)c2)nc(NCc2ccccc2C)n1 [TCMDC-134903]	-28.89
OC(CNc1ccnc(Nc2ccc(Cl)cc2)n1)c1ccc(C(F)(F)F)cc1 (stereo not drawn) [TCMDC-136597]	-19.72
Cc1sc(CNCCCNc2cc(=O)c3ccccc3[nH]2)c(I)c1C [TCMDC-140907]	-22.52
CC(C)CC(=O)N(Cc1ccc(-c2ccc(CNC3Cc4ccccc4C3)cc2)cc1)C1CCNCC1 [TCMDC-141449]	118.6
COCCN(CCOC)c1ncc(-c2ccsc2)c(-c2nc(C)c(C)s2)n1 [TCMDC-125355]	81.41

Structure (SMILES)	% Inhibition [%]
COc1ccc2nccc([C@@H](O)CN3CCC(NCc4ccc(OC)c(NC=O)c4)CC3)c2c1 [TCMDC-141568]	1.46
CCN(CC)CCCN(C(=O)Nc1ccc(C#N)cc1)c1nc(-c2ccc(F)cc2)cs1 [TCMDC-136664]	-0.5138
CCn1ccc2c(N3CCCC3=O)cc(C(=O)N[C@@H](Cc3ccccc3)[C@H](O)CNCc3cccc(OC)c3)cc21 [TCMDC-134129]	8.959
COC(=O)/C=C/c1ccc(CC(C)NCC(O)c2cccc(Cl)c2)cc1 (stereo not shown) [TCMDC-131433]	-3.295
CCc1cc(CNC2CCN(CCc3c(F)cnc4ccc(OC)nc34)CC2)cc2c1OCCO2 [TCMDC-136290]	31.48
CC1(C)CC(=O)c2c(O)cc(OCc3ccncc3)cc2O1 [TCMDC-131348]	-21.15
Cc1[nH]cc(Br)c(=O)c1-c1ccc(Oc2ccccc2)cc1 [TCMDC-136196]	35.13
CNCc1ccc(-c2cccc(CNCc3ccc(-c4ccccc4)cc3)c2)c(C(=O)OC)c1 [TCMDC-139615]	117.6
O=C(NCCCCCN1CCC(c2c[nH]c3ccccc23)CC1)c1ccc(-c2cccnc2)cc1 [TCMDC-139183]	113.1
Fc1cccc(COc2ccc(Nc3ncnc4sc(C#C[C@H]5CC[C@H](CN6CCOCC6)N5)cc34)cc2Cl)c1 [TCMDC-135417]	-15.95
Cc1cc(NS(=O)(=O)c2cccc(C(C)N3CCC(N4CCCC4)CC3)c2)ccc1C(C)C (stereo not drawn) [TCMDC-133708]	8.518
O=C(Cc1ccc(Nc2nccc(Nc3cccc4[nH]ncc34)n2)cc1)Nc1ccc(C(F)(F)F)cc1 [TCMDC-136243]	0.831
COc1ccc(NC(=O)c2cc(NC(=O)C3(N)CC3)c(=O)n(Cc3ccc(C(N)=O)cc3)c2)cc1 [TCMDC-136554]	19.66
NC(=O)C1CCN(Cc2ccc(-c3ccc(-c4nc5cc(C(F)(F)F)ccc5[nH]4)s3)cc2)CC1.O=C(O)C(F)(F)F [TCMDC-132687]	-37.37
COc1ccc2nccc([C@@H](O)CN3CCC(NCC(O)Cc4ccccc4)CC3)c2c1 (stereo partly drawn) [TCMDC-140702]	11.24
O=C(N[C@@H](CC1CCCCC1)C(=O)NCCN1CCCCC1)c1ccc(O)c(-c2ccc(Cl)c(Cl)c2)c1 [TCMDC-140862]	10.77
CCCC(C)Nc1nc(C)cc(N[C@@H](CC(C)C)C(=O)NC2CCCC2)n1 (stereo partly shown) [TCMDC-134895]	-73.82
Cc1ccc(O)cc1Nc1ccnc2cc(-c3ccccc3)ccc12 [TCMDC-138295]	-25.3
O=[N+]([O-])c1ccc(C=NNc2nc(Nc3ccccc3)nc(Nc3ccccc3)n2)o1 [TCMDC-125802]	108.2
C=CCNS(=O)(=O)c1ccc(NC(=O)C(C)Oc2ccc([N+](=O)[O-])cc2)cc1 (stereo not shown) [TCMDC-125123]	69.95
CCc1cc2c(=O)c(-c3nc(C)cs3)c([C@H](N)Cc3ccc(O)cc3)oc2cc1O [TCMDC-124111]	0.6377

Structure (SMILES)	% Inhibition [%]
CC[C@H](NC(=O)c1c(N)c(-c2sccc2Cl)nc2ccccc12)c1ccccc1 [TCMDC-141650]	17.42
Clc1ccc2c(NCCc3ccccn3)ccnc2c1 [TCMDC-123461]	8.42
CC(=O)Nc1ccc(CN2CCc3ccc(NS(=O)(=O)c4ccc(-c5cccc(C(F)(F)F)c5)cc4)cc3CC2)s1 [TCMDC-132328]	7.357
Cc1ccnc(NC(c2ccc(Cl)c([N+](=O)[O-])c2)c2ccc3cccnc3c2O)c1 (stereo not drawn) [TCMDC-123691]	121
COc1ccc(Cn2cncc2CN(CCC(C)C)C(=O)c2ccc(Cl)nc2Cl)cc1 [TCMDC-132536]	21.31
CC(=O)Nc1nc(-c2ccccc2)[nH]c1C(N)=O [TCMDC-131311]	-1.405
CCCOc1ccc(CCNCCCCNCCc2ccc(OCCC)c3ccccc23)c2ccccc12 [TCMDC-137952]	124.7
Clc1cccc(C23N=C(Nc4nc5ccccc5[nH]4)NC2(c2ccccc2)NC(Nc2nc4ccccc4[nH]2)=N3)c1 (stereo not shown) [TCMDC-139089]	3.895
Cc1cc(N[C@@H](CC(C)C)C(=O)NCc2cccc(F)c2)nc(NCCc2ccccc2)n1 [TCMDC-134870]	54.62
FC(F)(F)c1cccc(NC(=S)NN=Cc2ccccn2)c1 [TCMDC-123509]	31.63
COc1cc2ccccc2c(OC)c1CNCCCCCCNCc1c(OC)cc2ccccc2c1OC [TCMDC-137843]	116.8
CCN1CCN(CCCNc2ccnc3cc(Cl)ccc23)CC1 [TCMDC-137588]	6.527
CCc1ccnc2c(N3CCCC3=O)cc(C(=O)N[C@@H](Cc3ccccc3)[C@H](O)CNC3CCOCC3)cc12 [TCMDC-135882]	-3.363
Cc1cccc(Oc2cccc3[nH]nc(N)c23)c1 [TCMDC-131935]	-73.01
CSCCCN1CCC(O)(c2ccc3oc(C(=O)Nc4ccc5sc(C)nc5c4)cc3c2)CC1 [TCMDC-124646]	11.7
CN(C)CCCN1CCN(Cc2ccc(-c3ccc(-c4nc5ccccc5[nH]4)s3)cc2)CC1 [TCMDC-136769]	73.2
Oc1ccc2[nH]c(-c3cccs3)nc2c1CN1CCC(N2CCCC2)CC1 [TCMDC-136356]	-12.57
O=[N+]([O-])c1cccc(-n2nc(NCc3ccc(Cl)cc3)nc2-c2ccc(F)c(C(F)(F)F)c2)c1 [TCMDC-133541]	77.17
CC1CC(NCCCNc2cc(=O)c3ccccc3[nH]2)c2c1cc(Cl)c(Cl)c2Cl (stereo not drawn) [TCMDC-139480]	-50.98
